Bioassay records: PubChem, several laboratories
Rows were chosen to be rich in hits. Some 1.4% of all compounds tested hit in one or more screens of this group.
Sa RN4220 lethal – kills Staphylococcus aureus RN4220. actives 0.33% (n = 330,000). S. aureus RN4220 growth, OD600, 16 h. inhibition, % (no concentration beside the values); in the data active = inhibition above about 85%
SSB-PriA inh – blocks PriA binding to SSB C-terminal tail | AID 1272365 | actives 0.6% (n = 430,000) | inhibition, % at 33 µM | AlphaScreen SSBct-PriA binding, biotinylated peptide; in the data active = inhibition mostly above about 37%, no sharp cut-off; inactive = mostly below about 20%
ugtP null kill – growth inhibition of S. aureus ugtP deletion strain. AID 1259309. growth inhibition, % (concentration not given with the values). actives 0.54% (n = 330,000). S. aureus RN4220 ugtP deletion, OD600 growth, 16 h; in the data active = growth inhibition above about 68%
CCHF vOTU inh – blocks the CCHF virus ovarian tumor domain protease; AID 651958; actives 0.55% (n = 370,000); CCHFV vOTU protease, Pep-AMC fluorescence; inhibition, % at 11.5 µM; in the data active = inhibition above about 30%
Mtb hypoxia rep – Mtb hypoxia fluorescent reporter inhibition. fluorescence inhibition, % (test concentration not listed). M. tuberculosis hypoxia-regulated fluorescent reporter, fluorescence. actives 0.1% (n = 300,000); in the data active = fluorescence inhibition mostly above about 23%, no sharp cut-off; inactive = mostly below about 17%
A number is an active result; ! = repeats disagree.

What do the screens show for `COc1ccc(-c2csc(COC(=O)C(C)(C)C)n2)cc1`?
Sa RN4220 lethal: inactive; SSB-PriA inh: inactive; ugtP null kill: inactive; CCHF vOTU inh: inactive; Mtb hypoxia rep: inactive

How did COc1ccc(C(=O)/C=C/c2ccc(N(C)C)cc2)cc1 do in these assays?
SSB-PriA inh: inactive

How did CCCN1CCCc2cc(CCNS(=O)(=O)c3ccccc3)ccc21 do in these assays?
SSB-PriA inh: inactive

Results for Cc1ccc(N2CCN(S(=O)(=O)c3ccc(OC(F)(F)F)cc3)CC2)nn1 ?
SSB-PriA inh: inactive

Results for Cn1c2ccccc2c(=O)c2ccc(NCCc3cccs3)cc21 ?
Sa RN4220 lethal: inactive; SSB-PriA inh: inactive; ugtP null kill: inactive; CCHF vOTU inh: inactive; Mtb hypoxia rep: 38.1

Results for O=C(c1ccccc1C(F)(F)F)N1CCN(CCn2ccnc2)CC1 ?
SSB-PriA inh: inactive

Results for O=C(NCCn1ccc(-c2ccccn2)n1)[C@H]1CC(=O)N(c2ccccc2)C1 ?
SSB-PriA inh: inactive

How did Cc1ccc(NCC(=O)NN=C/C(Br)=C/c2ccccc2)cc1 do in these assays?
Sa RN4220 lethal: inactive; SSB-PriA inh: inactive; ugtP null kill: inactive; Mtb hypoxia rep: inactive

How did O=S1(=O)C=C(Sc2nc3ccccc3s2)c2ccccc21 do in these assays?
Sa RN4220 lethal: inactive; SSB-PriA inh: inactive; ugtP null kill: 91

Results for Cc1c([N+](=O)[O-])cc(S(=O)(=O)NCCOc2cccc(C(F)(F)F)c2)cc1[N+](=O)[O-] ?
SSB-PriA inh: 39

What do the screens show for `Cc1cc(C)n(CCN2CCN(S(=O)(=O)c3cc(F)cc(F)c3)CC2)n1`?
SSB-PriA inh: inactive

How did COc1cccc2cc(-c3nnc(NC(=O)c4cccc(S(C)(=O)=O)c4)o3)oc12 do in these assays?
SSB-PriA inh: 90

Results for O=C(NCCCn1ccnc1)c1cc2n(n1)CCCO2 ?
SSB-PriA inh: 34.0

What do the screens show for `CC(=O)Nc1cccc(NC(=O)CSc2nc(CC(=O)NCc3ccccn3)cs2)c1`?
SSB-PriA inh: inactive

What do the screens show for `Nc1nc2ccc(C(=O)NCCO)cc2s1`?
SSB-PriA inh: 81.0

How did CCN(CC)S(=O)(=O)c1ccc(C(=O)Nc2cc3oc4ccccc4c3cc2OC)cc1 do in these assays?
Sa RN4220 lethal: inactive; SSB-PriA inh: inactive; ugtP null kill: inactive; CCHF vOTU inh: inactive; Mtb hypoxia rep: inactive

What do the screens show for `CC1(C)C(O)CC[C@@]2(C)C1CC[C@]1(C)C2C(=O)C=C2C3C[C@@](C)(C(=O)O)CC[C@]3(C)CC[C@]21C` (some centres undefined)?
Sa RN4220 lethal: inactive; ugtP null kill: 87.0; Mtb hypoxia rep: inactive

How did S=C1NC(c2ccccc2)=CC(c2ccccc2)N1 (centres undefined) do in these assays?
Sa RN4220 lethal: inactive; SSB-PriA inh: inactive; ugtP null kill: inactive; CCHF vOTU inh: inactive; Mtb hypoxia rep: inactive

What do the screens show for `CCN(CC)Cc1c(C(=O)NN=Cc2cccc3ccccc23)nnn1-c1nonc1N`?
Sa RN4220 lethal: inactive; SSB-PriA inh: inactive; ugtP null kill: inactive; Mtb hypoxia rep: inactive

Results for CC(O)(CNC(=O)c1ccccc1S(=O)(=O)C(F)F)C1CC1 (centres undefined) ?
SSB-PriA inh: inactive

What do the screens show for `O=C(CSc1nccn1-c1ccc([N+](=O)[O-])cc1)Nc1nccs1`?
SSB-PriA inh: inactive

What do the screens show for `N=c1c2c(n(Cc3ccc(Cl)c(Cl)c3)c3c1CCC3)CCCC2`?
Sa RN4220 lethal: 90.9; SSB-PriA inh: inactive; ugtP null kill: 99.2; CCHF vOTU inh: inactive

How did CC(O)(CNC(=O)c1cc(-c2ccco2)on1)c1cc2ccccc2o1 (centres undefined) do in these assays?
SSB-PriA inh: inactive

Results for CC(C)N(C(=O)Cn1cnc2ccccc21)c1ccccc1 ?
SSB-PriA inh: inactive

Results for Cc1ccc(C(=O)NCCn2cc(SC(=N)N)c3ccccc32)cc1 ?
SSB-PriA inh: 39.0

Results for CCOC(=O)c1c(NS(=O)(=O)c2ccccc2)n(CCCOC)c2nc3ccccc3nc12 ?
Sa RN4220 lethal: inactive; SSB-PriA inh: 46.5; ugtP null kill: inactive; CCHF vOTU inh: inactive; Mtb hypoxia rep: inactive

How did CCN(CC)c1ccc(SS(=O)(=O)O)cc1 do in these assays?
Sa RN4220 lethal: inactive; SSB-PriA inh: 43.2; ugtP null kill: inactive; CCHF vOTU inh: inactive; Mtb hypoxia rep: inactive

What do the screens show for `CC(C)(C)C(=O)Nc1ccccc1C(=O)NCCCn1ccnc1`?
Sa RN4220 lethal: inactive; SSB-PriA inh: 50.5; ugtP null kill: inactive; CCHF vOTU inh: inactive; Mtb hypoxia rep: inactive

Results for CCc1nnc(NC(=O)c2ccccn2)s1 ?
SSB-PriA inh: 104.5

Results for CCOc1cc(C(=O)N2CCN(c3ccc(N4CCOCC4)nn3)CC2)cc(OCC)c1OCC ?
SSB-PriA inh: inactive

How did COCCN(Cc1ccoc1)S(=O)(=O)/C=C/c1ccc(C)cc1 do in these assays?
SSB-PriA inh: inactive

What do the screens show for `Oc1c(N=Nc2ccc(F)cc2)ccc2ccccc12`?
SSB-PriA inh: 39; CCHF vOTU inh: inactive

What do the screens show for `C#CCn1cc(C=NNc2nc3ccccc3[nH]2)c2ccccc21`?
Sa RN4220 lethal: inactive; SSB-PriA inh: 44; ugtP null kill: inactive; Mtb hypoxia rep: inactive

How did CCCCCn1c(=O)c(C(=O)Nc2cc(C)ccn2)c(O)c2ccccc21 do in these assays?
Sa RN4220 lethal: inactive; SSB-PriA inh: inactive; ugtP null kill: inactive; CCHF vOTU inh: inactive; Mtb hypoxia rep: inactive

Results for Oc1ccc(C=NNc2ccccn2)c(O)c1 ?
SSB-PriA inh: 94.7; CCHF vOTU inh: inactive

How did COc1ccc(Oc2nc(-c3ccccn3)ncc2OC)cc1 do in these assays?
Sa RN4220 lethal: inactive; SSB-PriA inh: inactive; ugtP null kill: inactive; CCHF vOTU inh: inactive; Mtb hypoxia rep: inactive

How did N=c1c2c(-c3ccccc3)c(-c3ccccc3)n(Cc3ccco3)c2ncn1CCO do in these assays?
Sa RN4220 lethal: inactive; SSB-PriA inh: inactive; ugtP null kill: 84.7; CCHF vOTU inh: inactive; Mtb hypoxia rep: inactive

How did Cc1ccc(OCCn2nnc3ccccc32)cc1 do in these assays?
SSB-PriA inh: inactive

Results for CC1=C(SCCC#N)S/C(=C2\SC(C)=C(SCCC#N)S2)S1 ?
Sa RN4220 lethal: inactive; SSB-PriA inh: 54; ugtP null kill: inactive; CCHF vOTU inh: inactive; Mtb hypoxia rep: inactive

What do the screens show for `O=S(=O)(c1ccccc1)C1CC2CCC(C1)N2S(=O)(=O)C1CC1` (centres undefined)?
SSB-PriA inh: 91

What do the screens show for `Clc1ccccc1CN1CCC(Cc2ccccc2)CC1`?
Sa RN4220 lethal: inactive; SSB-PriA inh: inactive; ugtP null kill: inactive; CCHF vOTU inh: inactive; Mtb hypoxia rep: inactive

How did O=Cc1cnc(-c2ccccn2)nc1 do in these assays?
SSB-PriA inh: 106.0

What do the screens show for `CCc1c(C)nc(SCC(=O)Nc2nc3ccc(C)cc3s2)[nH]c1=O`?
SSB-PriA inh: inactive

What do the screens show for `CNC[C@H](CC1CCCCC1)NC[C@H](CO)NCCc1cccc(C(F)(F)F)c1`?
SSB-PriA inh: inactive; CCHF vOTU inh: inactive

How did CC1CCN(c2cc(N3CCOCC3)c(F)cc2[N+](=O)[O-])CC1 do in these assays?
Sa RN4220 lethal: inactive; SSB-PriA inh: 58; ugtP null kill: inactive; CCHF vOTU inh: inactive

Results for Clc1cc2c(c3ncccc13)OCN(Cc1ccccc1)C2 ?
SSB-PriA inh: 89
